# Source: PubChem BioAssay (Tox21)
# Inconclusive results are not listed. The source made the active and inactive calls. Calls follow the shape of the full dose curve.
# Experiment: qHTS assay to identify small molecule agonists of the AP-1 signaling pathway - cell viability counter screen (AID 1159525); also: nearly all actives have a fitted effect of over 55% in size
# Conditions: ME-180 (cervical carcinoma) AP-1-bla cells viability, ATP luminescence, 5 h; series mostly up to 76.8 µM
# Excerpt: National Center for Advancing Translational Sciences [NCATS]
# NIH Chemical Genomics Center [NCGC]
# U.S. Environmental Protection Agency [EPA]
# National Institutes of Environmental Health Sciences [NIEHS]
# National Toxicology Program [NTP]
# U.S. Food and Drug Administration [FDA]
# Activator protein-1 (AP-1), a transcription factor, plays an important role in tumor genesis by regulating genes involved in cell proliferation, differentiation, apoptosis, and angiogenesis. AP-1 activity is induced by a complex network of signaling pathways that involves extracellular signals, such as growth factors. The AP-1 protein complex formed from c-Fos and c-Jun binding to the AP-1 response element results in transcriptional activation of genes containing such elements within their promoter.
# Low molecular weight molecules have been discovered and developed to modulate various components of these signaling pathways, for example, MAP kinase inhibitors. However, many points of pathway modulation remain untested due to the lack of chemical probes making this signaling locus of general interest.
# Using a beta-lactamase reporter-gene under control of the AP-1 response element, a cell-based assay [CellSensor(TM) AP-1-bla ME-180 developed by Invitrogen Corp.] was used to measure EGF-induced signaling. The Tox21 10K library compounds were measured for their ability to positively modulate the action of EC50 EGF on reporter gene activity. Compounds were screened in a 15-pt titration series in 1536-well format. The cytotoxicity of the Tox21 compound library against this cell line was tested in parallel by measuring the intra cellular ATP content in the same wells.
# Tox21 Assay Protocol Summary:
# 2500 cells/5uL in Opti-MEM medium containing 0.5% dialyzed FBS, 0.1 mM NEAA, 1 mM sodium pyruvate and 10 mM HEPES was dispensed into 1536-well black wall/clear bottom plates using a Multidrop dispenser and cells were cultured at 37 degrees Celsius overnight. Next day 23 nL of compounds dissolved in DMSO, positive controls or DMSO were delivered to each well using a pin tool. The plates were incubated at 37 degrees Celsius for 5 hours. 1 uL of LiveBLAzerTM B/G FRET substrate (Solution A+B+C+D) was added to each well using a Flying Reagent Dispenser. After incubated at room temperature for 2.5 hours the plates were measured on an EnVision plate reader at Excitation 405nm, Emission1=460nm and Emission 2=530nm. The %Activity was determined from the ratio of 460nm/530nm.
# After the plates were read for Beta-Lactamase assay on Envision; 3 ul Cell Titer Glo (Promega) was added to measure the cytotoxicity and the plates were then incubated at RT in dark for 30 min. The luminescence was read on ViewLux (Perkin Elmer, Shelton, CT) using 6 sec exposure. ViewLux data was expressed as relative luminescence units.
# For primary data analysis, raw plate reads for each titration point were first normalized relative to […] EGF control (100%) and DMSO only wells (basal, 0%).
# For primary data analysis for viability assay, raw plate reads for each titration point were first normalized Tetra n-octyl ammonium bromide control (-100%) and DMSO (control, 100%).
row,SMILES,outcome
1,CC1(COc2ccc(CC3SC(=O)NC3=O)cc2)CCCCC1 (stereo not given),inactive
2,CC(C(=O)O)c1ccc(/C=C2\CCCCC2=O)cc1 (stereo not given),inactive
3,N#CCCCC(C#N)CCC#N (stereo not given),inactive
4,Nc1ccc(-c2ccc(F)cc2)cc1,inactive
5,CC(COc1ccccc1)NC(C)C(O)c1ccc(O)cc1 (stereo not given),inactive
6,CC1(C)C(=O)NC(=O)N1CO,inactive
7,Nc1ccc(C(=O)Oc2ccccc2)c(O)c1,inactive
8,COc1ccc(C(=O)c2ccc(C)cc2)c(O)c1,inactive
9,C[C@H](N)C(=O)N[C@@H](C)C(=O)NC1[C@H]2CN(c3nc4c(cc3F)c(=O)c(C(=O)O)cn4-c3ccc(F)cc3F)C[C@@H]12 (stereo not given in full),inactive
10,C[C@H](CN1CCCC1)C(=O)c1ccc(C(F)(F)F)cc1,inactive
11,CC(O)C(C)O (stereo not given),inactive
12,CNc1ccccc1,inactive
13,COc1cccc([C@H](O)C2CCN(CCc3ccc(F)cc3)CC2)c1OC,inactive
14,O=c1c2ccccc2oc2ccccc12,inactive
15,Nc1ccc(F)cc1F,inactive
16,CCC1=C(C)CN(C(=O)NCCc2ccc(S(=O)(=O)NC(=O)NC3CCC(C)CC3)cc2)C1=O (stereo not given),inactive
17,COc1cc(CNC(=O)CCCC/C=C/C(C)C)ccc1O,inactive
18,COC(=O)/C=C/C(C)=C\C=C\C(C)=C\C=C\C=C(C)\C=C\C=C(C)\C=C\C(=O)O,inactive
19,O=C(O)c1ccncc1,inactive
20,CCCCCCCCC(=O)OCC(C)OC(=O)CCCCCCCC (stereo not given),inactive

row,SMILES,outcome
1,CCCCCCOC(=O)c1ccccc1,inactive
2,CC(C)=CCCC(C)C=O (stereo not given),inactive
3,CCC(C)CCCC(C)(C)O (stereo not given),inactive
4,CCCCOc1ccc(N)cc1,inactive
5,CC(C)Oc1ccccc1O,inactive
6,CCCC(=O)OCCC(C)C,inactive
7,CCC(=O)O[C@]1(C(=O)COC)[C@@H](C)C[C@H]2[C@@H]3CCC4=CC(=O)C=C[C@]4(C)C3(F)[C@@H](O)C[C@@]21C (stereo not given in full),inactive
8,O=C(N[C@@H](Cc1ccccc1)[C@@H](O)C(=O)N1C[C@@H](O)[C@@H](O)C1)c1cc2cc(Cl)ccc2[nH]1,inactive
9,CCCC1CCOC(C)S1 (stereo not given),inactive
10,Cc1ccc(NC(=O)c2ccc(CN3CCN(C)CC3)cc2)cc1Nc1nccc(-c2cccnc2)n1,inactive
11,Cc1c(N=C=O)cccc1N=C=O,inactive
12,O=S(=O)(O)c1cc(Cl)c(Cl)cc1Cl,inactive
13,CCC(CC)C(=O)O,inactive
14,CCC(C)C1N=C(C)C(C)S1 (stereo not given),inactive
15,SCCOCCOCCS,inactive
16,CCCCOC(=O)C(C)Oc1ccc(Oc2ccc(C(F)(F)F)cn2)cc1 (stereo not given),inactive
17,CCOC(C)OCC,inactive
18,CCCOC(C)=O,inactive
19,Cc1cc(C)n(CO)n1,inactive
20,O=C(c1ccc(Cl)cc1)c1ccc(Cl)cc1,inactive
